Screening data (PubChem BioAssay)
Hits are enriched below; roughly 12% of the tested compounds scored in any of these assays.
Lmaj promast – Leishmania major promastigote growth inhibition, primary screen; AID 1063, 2008; inhibition, % at 10 µM; 200,000 compounds, 9% hits; Leishmania major promastigotes, resazurin fluorescence viability; in the data active = inhibition above about 50%;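 note: promastigotes grown with compound for 44 hours at 28 °C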
WT yeast gro inh – growth inhibition of WT strain, primary screen, mitochondrial fusion inhibitor project, WT and mutant strains, chemical genetic. mitochondrial fusion phenotypic screen. inhibition, % at 10 µM. 190,000 compounds, 2.1% hits; in the data active = inhibition above about 58%; tested in S. cerevisiae
Arbovirus inh – antivirals against arbovirus infection, primary screen, cell-based, full library, 10K replicate subset; arbovirus infection cell-based antiviral screen; inhibition, % at 10 µM; 200,000 compounds, 0.37% hits; in the data active = inhibition above about 30%
CHOP inh – inhibitors of CHOP promoter induction, primary screen, cell-based, unfolded protein response, luciferase reporter. CHO-K1 CHOP-promoter luciferase, tunicamycin-induced, 15-18 h. inhibition, % at 10 µM. 220,000 compounds, 3.8% hits. AID 2732, 2010;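 active = compounds that reduced the stress-induced luciferase reporter signal by more than about 70% of percent inhibition, limit read from the data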;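 note: 0% = tunicamycin plus vehicle and 100% = wells without tunicamycin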
Active calls of the source: *; . = no result given.

SMILES | Lmaj promast | WT yeast gro inh | Arbovirus inh | CHOP inh
CCN(CC)C(=O)c1sc2c(c1C)c(=O)n(-c1ccc(C)c(C)c1)c(=O)n2CC(=O)NCC1CCCO1 (stereo not drawn) | 16.9 | -1.4 | 18.9 | -8.9
O=C(C1CCC(Cn2c(=O)[nH]c3ccccc3c2=O)CC1)N1CCN(c2ccccc2)CC1 (stereo not drawn) | 38.5 | 4.4 | -0.3 | 24.6
COc1ccc(C)cc1NC(=O)CN1CCN(C/C=C/c2ccccc2)CC1 | 86.2* | 51.1 | 3.8 | 18.3
CSc1cccc(NC(=S)N(CCCN2CCCC(C)C2)Cc2cccs2)c1 (stereo not drawn) | 98.7* | 15.1 | -0.7 | 13.5
CN(C)CCOCCOc1ccc(Cl)cc1Br | 92.6* | 5.9 | -10.3 | 3.4
COc1ccc(C2/C=C\CN(C(=O)Nc3ccccc3)CC(=O)N2Cc2ccc(F)cc2)cc1 (stereo not drawn) | . | . | . | 8.8
Cc1ccc(NC(=O)Cc2nc(CCl)cs2)cc1 | 67.8* | 1.1 | -1.6 | 18.5
Cc1cccc(C)c1-n1c(C)nn(CC#N)c1=O | -3.4 | -3.4 | 3.6 | 3.6
O=C1c2ccccc2C(Nc2ccccc2)N1c1ccc(Cl)cn1 (stereo not drawn) | 16.9 | 0.5 | -6.1 | 63.6
CCn1c(SCC(=O)N/N=C(\C)c2ccncc2)nnc1-c1ccc(C)cc1 | . | . | . | 17.2
O=C(Nc1nc(N2C(=O)c3ccccc3C2=O)n(-c2ccccc2)n1)c1ccc(Cl)cc1 | -10.0 | -3.5 | -3.3 | 56.3
CCCc1sc(N/N=C/c2ccccn2)nc1-c1ccc(F)cc1 | 96.2* | 83.0* | -25.9 | 87.4*
Cc1ccc(C(=O)CN2C(=O)C(=O)N(Cc3ccccc3)C2=O)cc1 | -6.7 | -9.6 | 6.5 | 4.5
COc1ccc(NC(=S)N(CCCN2CCN(C)CC2)Cc2cccs2)cc1 | 4.1 | -0.3 | 11.5 | -0.2
CC1c2ccccc2N(NC(=O)Cc2ccccc2)C1C (stereo not drawn) | . | . | . | 2.4
Cn1c(SCC(=O)Nc2cc(Cl)cc(Cl)c2)nnc1-c1ccc2nonc2c1 | . | . | . | 67.5
CC12COC3(C(=O)Nc4ccccc4)CC1CCC32C (stereo not drawn) | 4.5 | 2.0 | -0.1 | 1.1
Cc1c(Cl)cccc1NC(=S)N1CCCN(Cc2ccc(F)cc2)C1 | 89.2* | 1.5 | -25.9 | 38.2
O=C(COC(=O)c1cc(-c2cccc3ccccc23)nc2ccccc12)NC1CCS(=O)(=O)C1 (stereo not drawn) | 69.2* | -40.3 | 6.3 | 45.9
C/C(N)=C(/C#N)C(=O)CSc1nc2ccccc2c(=O)n1CCCOC(C)C | 89.7* | -0.1 | -6.2 | 12.3
O=C(Cn1c(=O)oc2cccnc21)Nc1ccc(C(F)(F)F)cc1 | . | . | . | 11.2
Cc1nnc(NC(=O)CCSc2ccc(Cl)cc2)s1 | 0.9 | 5.3 | -0.3 | 16.1
O=C(Nn1c(=S)[nH]c2ccccc2c1=O)c1ccncc1 | -4.1 | -1.6 | 1.9 | -22.4
Cc1cc(Nc2ccccc2Cl)n2nnnc2n1 | 87.2* | -6.7 | 3.2 | -5.2
NNC(=O)c1csc(-c2ccc(C(F)(F)F)cc2Cl)n1 | . | . | . | 20.5
SMILES | Lmaj promast | WT yeast gro inh | Arbovirus inh | CHOP inh
CCOCC(=O)Nc1nc2ccc(C)cc2s1 | 3.9 | -0.4 | 4.1 | -63.8
Cc1ccc(C(C)C)c(OCCN(C)C)c1 | 0.5 | -12.0 | 13.0 | -23.6
COc1ccc(N(C(=O)CCC(=O)Nc2cc(C)on2)C(C(=O)NC2CCCC2)c2ccco2)cc1 (stereo not drawn) | 20.0 | 3.8 | -1.9 | 11.8
CCCCNC(=O)c1onc(CSc2cccc(C)c2)c1C(=O)O | -8.6 | -11.6 | 2.4 | -10.8
COc1ccc(-c2nc(-c3cccc([N+](=O)[O-])c3O)cc(=O)o2)cc1OC | -6.4 | -2.5 | -4.0 | -14.9
O=C(Nc1ccccc1)N1CCCN(Cc2ccccc2F)C1 | 8.0 | 16.6 | 0.2 | 14.4
CN(C)c1nc(OCCNC(=O)COc2ccccc2Cl)nc(N(C)C)n1 | 31.4 | 2.8 | -15.6 | -0.9
COc1ccc(/C=C(/C#N)C(=O)Nc2cccc(C)c2C)cc1C(=O)O | -4.0 | -3.2 | 1.1 | 12.1
CCn1cc(C(=O)OCC(=O)c2cc(C)n(-c3ccccc3F)c2C)c(=O)c2ccc(C)nc21 | 52.9* | -33.0 | -3.1 | 31.0
NC(=O)C1(N2CCCCC2)CCN(c2nc(-c3ccc(Br)cc3)cs2)CC1 | -3.4 | 65.0* | -8.4 | 50.7
O=C(COC(=O)CCC1CCCC1)Nc1ccc(Cl)cc1F | -6.4 | 16.0 | -1.7 | 63.5
COc1ccc(/C(=C/c2ccc(OC(F)F)c(OC)c2)C(=O)O)cc1OC | -2.2 | -4.6 | -1.9 | 1.9
Cc1cc(NC(=O)CSc2nc(C(C)C)nc3sc(C)c(C)c23)no1 | -2.0 | -5.0 | -6.7 | 84.7*
COc1ccc(S(=O)(=O)NCCCN2CCOCC2)c2ccccc12 | 91.8* | 3.6 | 3.5 | 15.3
Cc1ccccc1NC(=O)COC(=O)CNC(=O)c1sc2ccccc2c1Cl | 87.2* | 5.9 | 8.8 | 26.4
CCCCCCN=C(C)c1ccccc1O | . | . | . | -13.0
CC(C)=Cc1oc2ccc([N+](=O)[O-])cc2c1N1CC(C)OC(C)C1 (stereo not drawn) | -1.8 | 0.8 | 0.0 | 68.4
O=[N+]([O-])c1ccc(/C=C/C2=NN(c3ccccc3)C(c3ccco3)C2)o1 (stereo not drawn) | 42.5 | 7.7 | -3.3 | 2.6
COc1cc(/C=N/N=C(/N)c2nonc2N)cc(Br)c1OCc1ccccc1C | 74.5* | 13.4 | -8.6 | 59.6
Cc1ccc(-n2c(C)cc(C(=O)CSc3n[nH]c(N)n3)c2C)cc1 | 95.1* | 19.6 | -0.3 | 5.0
O=C(CSc1nnc(-c2ccncc2)n1-c1ccccc1)Nc1ccc(C(=O)O)cc1 | -4.1 | -8.8 | 3.0 | 8.5
O=C(CCN1CCC(c2ccccc2)C1)c1ccc2c(c1)OCCO2 (stereo not drawn) | 100.5* | 13.4 | -45.4 | -9.4
O=S(=O)(CC(CN1CCCC1)N1CCCC1)c1ccc2ccccc2c1 (stereo not drawn) | 100.5* | 4.0 | 2.4 | 59.0
Cc1ccc(COc2ccccc2C(=S)N2CCCC2)cc1 | 75.7* | 60.6* | 4.0 | -8.1
Cc1cc2nc(C)c(Cc3ccccc3)c(=O)n2[nH]1 | 97.5* | -15.5 | -0.5 | 2.8
SMILES | Lmaj promast | WT yeast gro inh | Arbovirus inh | CHOP inh
CCc1c(C)sc2nc(SCC(=O)Nc3cc(C)on3)n(CCOC)c(=O)c12 | 8.8 | -8.0 | 5.9 | 78.0*
CCC(=O)Nc1ccc(/C=C(\C(C)=O)C(=O)c2ccccc2)cc1 | . | . | . | -3.9
COc1ccc(Nc2oc(-c3ccc(Cl)cc3)nc2C#N)cc1 | -0.9 | 14.4 | -20.1 | 85.1*
CCCN1CCN(C(=O)c2nn(-c3ccc(OC)cc3)c(=O)c3c2c2ccccc2n3C)CC1 | 4.8 | -7.0 | -5.4 | -29.7
C=CCOc1ccccc1CNCc1cccnc1 | 87.5* | 3.8 | 7.0 | 7.6
Fc1cc(F)c(C2SCCN2C(=S)Nc2cccc(C(F)(F)F)c2)c(F)c1 (stereo not drawn) | . | . | . | -2.5
O=C(OCC(=O)C12CC3CC(CC(C3)C1)C2)c1cccnc1Cl | 60.3* | 14.9 | 10.8 | 21.4
CCOC(=O)C1CCN(C(=O)Nc2ccc3nc(-c4ccco4)c(-c4ccco4)nc3c2)CC1 | 96.1* | 1.2 | 0.0 | -27.7
COc1ccc2c(c1)c1ncn(CCCN3CCOCC3)c(=O)c1n2C | 54.6* | 3.3 | 9.4 | 8.2
COc1ccc(C2C(CN3CCOCC3)C(=O)N2c2ccccc2)cc1 (stereo not drawn) | -2.5 | -12.4 | -6.5 | 5.8
